Experimental data taken from PubChem BioAssay AID1851 (National Center for Advancing Translational Sciences (NCATS), 2009).
Hit rate of the full screen: of about 16,000 compounds, about 5,800 (36%) were called active. Inconclusive results (about 23%) are left out. Calls come from the whole dose curve; as a rule, active = well fitted curve in the direction sought with a large enough effect; inconclusive = small, poorly fitted or top-dose-only effect, or effect the other way; inactive = no such curve, though single readings can be large or run the other way. The list shows a part of the results.

Biological target: Cytochrome P450 2C19 (Homo sapiens) (UniProt P33261)
Experiment: Cytochrome panel assay with activity outcomes
Conditions: recombinant CYP, pro-luciferin dealkylation, luminescence, p450-cyp2c19; series mostly up to 57.1 µM; activity, negative = inhibition: at the top concentration
% is set by controls: 0 for no effect and ±100 for the full control effect.

Sequence of Cytochrome P450 2C19 (Homo sapiens) (P33261 whole entry, looked up): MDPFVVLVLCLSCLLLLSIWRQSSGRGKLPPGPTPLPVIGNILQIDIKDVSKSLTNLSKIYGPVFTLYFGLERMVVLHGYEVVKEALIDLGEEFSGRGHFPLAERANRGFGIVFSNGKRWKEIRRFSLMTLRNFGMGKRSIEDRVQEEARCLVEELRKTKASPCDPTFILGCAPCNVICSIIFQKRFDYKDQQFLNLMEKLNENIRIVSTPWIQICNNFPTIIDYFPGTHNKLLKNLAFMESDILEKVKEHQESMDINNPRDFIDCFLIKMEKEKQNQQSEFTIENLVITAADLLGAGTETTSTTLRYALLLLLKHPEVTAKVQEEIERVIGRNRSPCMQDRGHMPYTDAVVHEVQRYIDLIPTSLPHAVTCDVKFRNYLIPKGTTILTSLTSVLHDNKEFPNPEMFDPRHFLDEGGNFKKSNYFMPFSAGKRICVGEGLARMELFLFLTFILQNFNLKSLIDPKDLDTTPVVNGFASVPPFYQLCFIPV

activity, negative = inhibition, inactive:
CN1CCN(c2ncc3nc(-c4ccc(Cl)cc4)c(=O)n(Cc4ccc(F)cc4)c3n2)CC1 -25.5%, CC(=O)N1CCC2(CC1)CCN(C(c1ccccc1)c1ccccc1)CC2 -26.9%, COC(=O)Cc1cc(=O)n2[nH]c(C)c(-c3ccccc3)c2n1 -19%, NC(=O)c1ncn([C@@H]2O[C@@H](CO)[C@@H](O)[C@H]2O)c1O 20.9%, COCCn1c(=O)cnc2cnc(Nc3cccc(OC)c3)nc21 -17.7%, O=C1[C@H]2[C@H]3[C@H](O)[C@H](O)C/C(=N/OC[C@@H](O)COCc4ccco4)[C@H]3CC[C@@H]2C(=O)N1Cc1ccc2c(c1)OCO2 4.07% [at 11.4 µM], c1cncc(-c2cncnc2NC2CCNCC2)c1 -38.4%, Cc1ccc(C2(C)NC(=O)N(CC(=O)Nc3cc(C)on3)C2=O)cc1 (stereo unspecified) -26.8%, CN(C)Cc1ccccc1-c1ccc2ncnc(NC3CCNCC3)c2c1 0.549%, CCN1CCN(c2nn3c(=O)c4ccccc4nc3c3ccccc23)CC1 -58.2%, COC(=O)[C@@]1(Cc2ccc(OC)cc2)[C@@H]2C(=CC(=O)[C@H]2CC(=O)C(=O)N(C)C)CN1C(=O)c1ccccc1 -31.9%, CCCc1nnc(SCC(=O)N2CCCC(C)C2)n1CC1CCCO1 (stereo unspecified) -12.9%, CN(C)CCNC(=O)c1cc(Br)ccc1Cl -28.6%, Cc1nc2cnc(N3CCOCC3)nc2n(CCC#N)c1=O -4.01%, CCCCN(C)CCCNC(=O)CCn1nc(-c2ccccc2)ccc1=O -12.1%, CN1CCN(CCCBr)CC1 39.1% [at 11.4 µM], C[C@@](N)(Cc1c[nH]c2ccccc12)C(=O)O 34.7% [at 11.4 µM], CN(C)C(=O)CSC1c2ccccc2C(=O)N1c1ccccc1 (stereo unspecified) -16%, CC(C)c1ccc(/C=C2\C=C(c3ccc4ccccc4c3)OC2=O)cc1 -31.6% [at 11.4 µM], COc1ncc2nc(-c3ccccc3)c(=O)n(C)c2n1 -34.3%, CCCS(=O)(=O)N1CCCC(C(=O)N2CCOCC2)C1 (stereo unspecified) 10.9%, COc1ccc(-c2nc3cnc(Nc4ccccc4)nc3n(CCC#N)c2=O)cc1 -8.02%, CN(C)C(=O)c1ccc(-c2cncnc2N2CCNCC2)cc1 5.63%, CCOc1ccc(C2C(C(=O)O)c3ccccc3C(=O)N2CCN2CCOCC2)cc1 (stereo unspecified) 2.08%, N#Cc1cccc(NC(=O)N2CCC3(CC2)CCN(C(=O)c2cccc(F)c2)CC3)c1 -25.9%, COc1ccccc1CNc1ncncc1-c1ccc(C(=O)N(C)C)cc1 -41.5%, Cc1cc(Cl)ccc1OCC(=O)N/N=C1\CCCc2ccccc21 -19.7%, Cc1ccc(C(=O)NC(=S)Nc2cc(-c3nc4ccccc4s3)ccc2C)cc1 -17%, COc1ccc(COC(=O)N/N=C2/C[C@@H](O)[C@@H](O)[C@@H]3[C@@H]4C(=O)N(C(C)(C)C)C(=O)[C@H]4CC[C@@H]23)cc1 1.08% [at 11.4 µM], C(=N/Nc1nnc2c(n1)[nH]c1ccccc12)/c1cccnc1 -3.42% [at 11.4 µM], O=C(O)[C@@H]1[C@@H](C(=O)O)[C@]23C[C@@]2(C(=O)O)[C@]2(C(=O)O)CCC3=C3CCCC312 37.4% [at 11.4 µM], Cc1nc2cnc(Nc3ccccc3)nc2n(CCc2ccccc2)c1=O -11.4%, CCc1ccccc1NC(=O)c1nnn(CC(=O)Nc2ccccc2C)c1N -8.56%, Cc1noc(C)c1C(=O)N1CCC2(CCCN(Cc3ccccc3)C2)CC1 -7.37%, O=C(O)/C=C\[C@H](O)c1ccc(Cl)cc1 36%, COc1ccc(NC(=O)CSc2nnc(C3CC3)n2N)cc1 -23.3%, O=C(O)CCN1C(=S)CSC1=S 27% [at 11.4 µM], C=C(C)C(=O)N1CC2(CC(c3cccc(NC(=O)c4ccccc4)c3)=NO2)C[C@@H]1C(N)=O (stereo partly specified) -42%, Cc1cnc(CNc2ncncc2-c2ccc(C(=O)N(C)C)cc2)cn1 0.3%, CC(=O)[C@@]1(O)Cc2c(O)c3c(c(O)c2[C@H](O[C@H]2C[C@H](N)[C@H](O)[C@H](C)O2)C1)C(=O)c1ccccc1C3=O -27.6%, OCCNc1nc2ccccc2[nH]1 -39.8%

AC50, active:
CN(Cc1ccco1)c1ncncc1-c1ccc2c(c1)OCO2 0.126 µM, Nc1nc(Sc2ccc([N+](=O)[O-])c3nonc23)c2[nH]cnc2n1 1.58 µM, O=c1c2ccccc2c(-c2ccccc2)nn1-c1ccc(Cl)c(Cl)c1 2.51 µM, COc1ccccc1-c1c(C(F)(F)F)oc2cc(OC(=O)c3cccc([N+](=O)[O-])c3C)ccc2c1=O 0.631 µM, O=S(=O)(N/N=C\C=C\c1ccccc1)c1ccc(Br)cc1 2 µM, Cc1ccc(Sc2nc(C)cc(C)c2S(C)(=O)=O)cc1 3.16 µM, N#Cc1c(NC(=O)CCN2C(=O)c3ccccc3C2=O)oc(-c2ccccc2)c1-c1ccccc1 3.16 µM, Fc1ccccc1OCCCCSc1ncccn1 3.98 µM, CN(Cc1cc(Cl)cc(Cl)c1O)Cc1c(O)ccc2ccccc12 1.26 µM, CCOC(=O)c1ccc(Nc2nc(C(=O)OCC)nc3ccccc23)cc1 1.41 µM, COC(=O)c1ccc(CSc2nc3cc(Cl)ccc3s2)o1 3.16 µM, CCc1ccccc1NC(=S)NCc1ccc2c(c1)OCO2 1.26 µM, CCOC(=O)c1c(NC(=O)CSc2nnnn2C)sc(C)c1C 10 µM, C/C(=N\NC(=O)c1ccncc1)c1ccc2ccccc2c1O 0.501 µM, Cc1nc(S(=O)(=O)NC2CCCCC2)c(C#N)c(C)c1Cl 2.82 µM, CCOc1ccc(NC(=O)N(C2CCCCC2)C(C)c2ccncc2)cc1 (stereo unspecified) 7.08 µM, CCOC(=O)C1CCCN(S(=O)(=O)c2ccccc2)C1 (stereo unspecified) 4.47 µM, Cc1cccc(NC(=O)C23CCC(C)(C2Br)C3(C)C)c1 (stereo unspecified) 4.47 µM, CCOc1c(Cl)cc(C(=O)Nc2ccccc2-c2ccccc2)cc1Cl 2.51 µM, O=C(Nc1ccc(S(=O)(=O)N2CCCCC2)cc1)c1ccc(CN2CCc3ccccc3C2)cc1 7.94 µM, COC(=O)CSc1ccc(C#N)c(SCC(=O)OC)c1 11.2 µM, CCCn1nc2cc(C(=O)NCCCCc3ccccc3)ccc2c1OCC 6.31 µM, O=C(Nc1ccc(Cl)cc1)NC1CCCCC1 8.91 µM, CCc1ccc2[nH]c(O)c(N=Nc3nc(-c4ccccc4)cs3)c2c1 15.8 µM, O=c1cnc2cnc(Oc3ccccc3)nc2n1Cc1ccc(F)cc1 2.51 µM, CC(C)CC(=O)N1CCN(Cc2cccc(F)c2)CC1 3.55 µM, O=c1c(-c2ccc(F)cc2)nc2cnc(N3CCNCC3)nc2n1Cc1cccs1 15.8 µM, Cc1cccc(CNc2ncncc2-c2cccnc2)c1 10 µM, C=C(C)C1CC=C(C)/C(=N/NC(=O)c2ccc(NC(=O)c3cccc(C)c3)cc2)C1 (stereo unspecified) 1.41 µM

AC50, inactive:
c1ccc2nc(C3=NCCN3)cnc2c1
